For assay [1], the target named is Catechol O-methyltransferase (Homo sapiens) (UniProt P21964). In words: Confirmatory Screen for Target Class Profiling of Small Molecule Inhibitors of Methyltransferases (AID 1745852; calls by dose curve; further: potency means the concentration at half of the fitted maximal effect; on activity change, negative = inhibition: on the % scale 0 is the no-effect control and ±100 the full control effect). The following applies: MTase-Glo luminescence, SAH detection, recombinant enzyme; measured here: COMT max response; stronger effect = lower value.
Sequence of Catechol O-methyltransferase (Homo sapiens) (P21964 whole entry, looked up): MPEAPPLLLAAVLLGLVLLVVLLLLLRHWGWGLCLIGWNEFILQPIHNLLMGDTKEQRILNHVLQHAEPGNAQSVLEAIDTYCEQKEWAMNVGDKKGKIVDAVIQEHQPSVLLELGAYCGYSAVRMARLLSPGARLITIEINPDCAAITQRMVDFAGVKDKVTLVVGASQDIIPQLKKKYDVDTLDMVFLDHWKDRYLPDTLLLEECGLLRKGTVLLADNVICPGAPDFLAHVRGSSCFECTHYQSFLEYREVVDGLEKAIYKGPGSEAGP
Assay [2] deals with Guanidinoacetate N-methyltransferase (Homo sapiens) (UniProt Q14353). Described as above. The settings on record: MTase-Glo luminescence, SAH detection, recombinant enzyme; activity change, negative = inhibition: at 57.3 µM (top of the series) unless noted; series mostly up to 57.3 µM.
Assay [3] has as its target Nicotinamide N-methyltransferase (Homo sapiens) (UniProt P40261). The assay is described as above. The settings on record: MTase-Glo luminescence, SAH detection, recombinant enzyme; measured here: NNMT max response; stronger effect = lower value.
In assay [4] the target is Phenylethanolamine N-methyltransferase (Homo sapiens) (UniProt P11086). The assay is described as above. The following applies: MTase-Glo luminescence, SAH detection, recombinant enzyme; measured here: PNMT max response; stronger effect = lower value.
Sequence of Phenylethanolamine N-methyltransferase (Homo sapiens) (P11086 whole entry, looked up): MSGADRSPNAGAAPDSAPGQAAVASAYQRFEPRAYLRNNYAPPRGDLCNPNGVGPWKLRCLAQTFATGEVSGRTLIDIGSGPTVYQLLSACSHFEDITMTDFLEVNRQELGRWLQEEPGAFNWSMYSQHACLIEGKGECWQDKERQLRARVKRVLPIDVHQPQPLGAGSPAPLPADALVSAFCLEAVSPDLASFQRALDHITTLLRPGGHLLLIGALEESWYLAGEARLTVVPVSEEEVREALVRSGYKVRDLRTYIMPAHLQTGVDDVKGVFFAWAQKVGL
In assay [5] the target is Rap guanine nucleotide exchange factor 4 (Homo sapiens) (UniProt Q8WZA2). The experiment in a line: Confirmatory qHTS for antagonist of cAMP-regulated guanine nucleotide exchange factor 4 (EPAC2) (AID 1645885). Further: nearly all actives have a fitted effect of over 25% in size. Further: potency means the concentration at half of the fitted maximal effect. On activity change, negative = inhibition: on the % scale 0 is the no-effect control and ±100 the full control effect. The settings on record: EPAC2 Rap1B-BODIPY-GDP exchange fluorescence, biochemical; series mostly up to 114 µM.
Sequence of Rap guanine nucleotide exchange factor 4 (Homo sapiens) (Q8WZA2 whole entry, looked up): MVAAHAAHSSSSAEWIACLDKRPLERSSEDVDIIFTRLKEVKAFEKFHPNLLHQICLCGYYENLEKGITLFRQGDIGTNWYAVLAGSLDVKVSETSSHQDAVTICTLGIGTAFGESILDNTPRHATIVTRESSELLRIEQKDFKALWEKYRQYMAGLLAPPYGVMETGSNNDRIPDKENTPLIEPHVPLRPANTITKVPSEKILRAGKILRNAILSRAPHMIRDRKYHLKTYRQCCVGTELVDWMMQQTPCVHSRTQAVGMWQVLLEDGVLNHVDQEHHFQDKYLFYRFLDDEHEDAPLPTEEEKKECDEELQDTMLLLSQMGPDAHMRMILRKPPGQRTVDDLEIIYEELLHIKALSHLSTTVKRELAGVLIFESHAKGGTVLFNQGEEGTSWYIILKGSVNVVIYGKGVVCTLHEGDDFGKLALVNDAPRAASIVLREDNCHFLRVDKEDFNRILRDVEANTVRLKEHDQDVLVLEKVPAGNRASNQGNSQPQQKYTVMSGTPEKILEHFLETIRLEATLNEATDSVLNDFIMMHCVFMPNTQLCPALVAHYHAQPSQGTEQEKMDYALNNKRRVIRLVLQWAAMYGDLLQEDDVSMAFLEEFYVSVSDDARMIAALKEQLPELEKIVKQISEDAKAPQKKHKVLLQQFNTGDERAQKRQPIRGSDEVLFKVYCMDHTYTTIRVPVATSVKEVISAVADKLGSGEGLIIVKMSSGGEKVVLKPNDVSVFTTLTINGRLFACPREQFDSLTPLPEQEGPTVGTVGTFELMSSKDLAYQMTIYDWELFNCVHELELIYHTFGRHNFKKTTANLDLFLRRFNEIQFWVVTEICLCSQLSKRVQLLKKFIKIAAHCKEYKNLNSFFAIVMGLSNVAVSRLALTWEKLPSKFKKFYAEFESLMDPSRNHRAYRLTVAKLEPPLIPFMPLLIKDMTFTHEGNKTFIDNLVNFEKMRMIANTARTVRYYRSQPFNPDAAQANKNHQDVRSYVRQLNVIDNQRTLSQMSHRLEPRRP
Assay [6] addresses Rap guanine nucleotide exchange factor 3 (Homo sapiens) (UniProt O95398). In words: Counterscreen qHTS for agonist of cAMP-regulated guanine nucleotide exchange factor 3 (EPAC1) (AID 1645889). Further: % of control where 0% means no effect; nearly all actives have a fitted effect of over 40% in size. The settings on record: EPAC1 Rap1B-BODIPY-GDP exchange, fluorescence; series mostly up to 154 µM. The source says:
Assay Provider (PI): Xiaodong Cheng Ph.D. The University of Texas Medical Branch, […], TX MLPCN Grant: NS066510 In multi-cellular eukaryotic organisms, the effects of cAMP are transduced by two ubiquitously-expressed intracellular cAMP receptors, the classic protein kinase A/cAMP-dependent protein kinase (PKA/cAPK) and the more recently discovered exchange protein directly activated by cAMP/cAMP-regulated guanine nucleotide exchange factor (EPAC/cAMP-GEF). Both PKA and EPAC are ubiquitously expressed in all tissues, and an increase in intracellular cAMP levels will lead to the activation of both PKA and EPAC. […] This qHTS will be used to screen the Molecular Libraries Small Molecule Repository (MLSMR) as a concentration-titration series using the NCGC unique quantitative screening (qHTS) platform to find activators for EPAC1. […] Activators are identified by monitoring the change in fluorescence signal as the exchanged free BODIPY-GDP has a reduced fluorescence compared to Rap1-bound BODIPY-GDP. […]
EPAC1 Counterscreen PROTOCOL TABLE SEQUENCE No. (e.g., 1, 2, 3, etc.); […] […] Fluorescence. (Read 1), Ex/Em = 480 nm / 540 nm. […] Fluorescence. (Read 2), Ex/Em = 480 nm/ 540 nm. […] Fluorescence. (Read 3), Ex/Em = 480 nm / 540 nm. […] Fluorescence. (Read 4), Ex/Em = 480 nm / 540 nm. […]

Assay [7] shares this target. The experiment in a line: Counterscreen qHTS for antagonist of cAMP-regulated guanine nucleotide exchange factor 3 (EPAC1) (AID 1645888).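 Further: fluorescence loss as bound BODIPY-GDP is released from Rap1B; % of control where 0% means no effect.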 The following applies: Rap1B-BODIPY-GDP nucleotide exchange, fluorescence; series mostly up to 154 µM. Put shortly: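 Rap1B-BODIPY-GDP 250 nM + GDP 50 uM; cpds 7-pt, final 9.74 nM–152 uM (activator mode) or from 7.32 nM upwards (inhibitor mode); RT; FI 480/540 nm at 5 and 30 min, then ± cAMP, reread.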
(Counterscreens check selectivity or assay interference.)

Records with an inconclusive call do not appear. The source made the active and inactive calls. Unless noted, the call rests on the fitted dose curve; in most records, active means well fitted curve in the direction sought with a large enough effect; inconclusive means small, poorly fitted or top-dose-only effect, or another doubt; inactive means no such curve, though single readings can be large; an effect the other way counts as inactive or inconclusive.

Sequence of Nicotinamide N-methyltransferase (Homo sapiens) (P40261 whole entry, looked up): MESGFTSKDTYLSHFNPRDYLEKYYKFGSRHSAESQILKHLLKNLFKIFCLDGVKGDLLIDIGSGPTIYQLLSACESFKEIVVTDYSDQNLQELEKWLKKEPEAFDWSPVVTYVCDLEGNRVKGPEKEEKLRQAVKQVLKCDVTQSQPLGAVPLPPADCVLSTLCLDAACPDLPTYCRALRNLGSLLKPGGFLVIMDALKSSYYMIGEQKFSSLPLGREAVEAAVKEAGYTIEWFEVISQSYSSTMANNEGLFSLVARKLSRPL
Sequence of Rap guanine nucleotide exchange factor 3 (Homo sapiens) (O95398 whole entry, looked up): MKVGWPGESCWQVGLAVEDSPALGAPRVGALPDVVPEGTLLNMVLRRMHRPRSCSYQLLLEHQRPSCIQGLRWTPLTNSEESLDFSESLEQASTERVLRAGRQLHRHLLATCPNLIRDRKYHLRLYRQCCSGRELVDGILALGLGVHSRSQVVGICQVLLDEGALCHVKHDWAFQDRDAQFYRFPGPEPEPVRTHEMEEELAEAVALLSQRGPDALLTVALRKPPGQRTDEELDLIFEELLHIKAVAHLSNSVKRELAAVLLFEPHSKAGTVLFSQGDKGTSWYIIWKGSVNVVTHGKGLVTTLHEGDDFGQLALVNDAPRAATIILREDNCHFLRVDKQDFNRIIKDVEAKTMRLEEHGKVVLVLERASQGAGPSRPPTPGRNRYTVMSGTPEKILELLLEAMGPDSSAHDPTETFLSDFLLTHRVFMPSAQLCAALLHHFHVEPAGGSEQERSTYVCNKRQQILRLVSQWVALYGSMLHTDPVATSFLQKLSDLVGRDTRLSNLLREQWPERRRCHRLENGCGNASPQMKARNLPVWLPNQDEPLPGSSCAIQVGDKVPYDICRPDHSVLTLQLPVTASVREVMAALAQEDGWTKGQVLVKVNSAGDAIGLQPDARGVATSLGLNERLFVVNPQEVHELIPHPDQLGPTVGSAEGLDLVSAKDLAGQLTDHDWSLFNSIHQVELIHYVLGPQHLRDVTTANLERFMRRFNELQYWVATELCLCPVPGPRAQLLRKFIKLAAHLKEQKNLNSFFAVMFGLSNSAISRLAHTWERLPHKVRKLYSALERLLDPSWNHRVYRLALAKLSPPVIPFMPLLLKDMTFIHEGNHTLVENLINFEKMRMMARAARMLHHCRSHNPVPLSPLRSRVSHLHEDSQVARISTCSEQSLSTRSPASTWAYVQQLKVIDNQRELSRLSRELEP

With `O=C(NCCCNc1nc(Nc2cccc(CN3CCOCC3)c2)ncc1C1CC1)C1CCC1`, the results for the activity in assay [1], in assay [3] and in assay [4] were -3.13%, -11.4% and -23.2%, respectively. For the same molecule, the activity change, negative = inhibition in assay [2] amounted to 0%.

For the molecule `C[C@]12CC[C@@H]3c4ccc(OS(=O)(=O)O)cc4CC[C@H]3[C@@H]1CCC2=O`, in assay [5], the Potency result is “inactive”. Further, the outcome in assay [6] is “inactive”.

With `CCNC(=O)C#Cc1ccc2c(C(=Nc3ccc(CN(C)C)cc3)c3ccccc3)c(O)[nH]c2c1`, the results for the activity in assay [1], in assay [3] and in assay [4] were -20.9%, -31% and -19.5%, respectively. Also, the activity change, negative = inhibition in assay [2] was -11.9% [at 29.8 µM].

`Fc1ccc2[nH]ccc2c1-c1nc(N2CCOCC2)c2sc(CN3CCN(CC4CC4)CC3)cc2n1`: the activity was -1.17% in assay [1], -62.5% in assay [3] and -22.1% in assay [4]. The activity change, negative = inhibition in assay [2] was 0%.

Regarding `Cc1c(OCc2cccc(-c3ccc(C(=O)O)cc3)c2)cc2c(c1C)C(=O)C(C1CCCC1)C2` (stereo not drawn), the results for the activity in assay [1], in assay [3] and in assay [4] were -4.94%, -40.4% and -6.25%, respectively. Further, in assay [2], the activity change, negative = inhibition is -6.27%.

Turning to `NC(=O)c1ccccc1Nc1ccnc(Nc2cccc(O)c2)n1`, the activity in assay [1] was -4.04%; in assay [3], -41.1%; in assay [4], -7.27%. Further, in assay [2], the activity change, negative = inhibition turned out to be 1.25%.

Take `Cc1nc(C#Cc2ccnc(Cl)c2)c(C)n1-c1ccc(F)cc1`: the activity is -47.3% in assay [1], -47.6% in assay [3] and -47.9% in assay [4]. The Potency in assay [2] is 30.4 µM (active).

`CC(=O)[C@H]1CC[C@H]2[C@@H]3CC=C4C[C@@H](OS(=O)(=O)O)CC[C@]4(C)[C@H]3CC[C@]12C`: the Potency result in assay [5] is “inactive”. For the same molecule, the outcome in assay [7] was “inactive”.

As to `O=C(O)c1cc2ccccc2c(Cc2c(O)c(C(=O)O)cc3ccccc23)c1O`, the Potency result in assay [5] is “inactive”.

Regarding `Nc1nc(NC2CC2)cc(-c2cccc(Cl)c2Cl)n1`, the activity in assay [1] was -8.02%; in assay [3] it was -52.3%; in assay [4], -7.75%. The activity change, negative = inhibition in assay [2] was -4.54%.

For the molecule `COc1cc2c(NC3CCN(C(C)C)CC3)nc(N3CCC(F)(F)CC3)nc2cc1OCCCN1CCCC1`, the activity in assay [1] was -11.2%; in assay [3], -8.4%; in assay [4], -0.61%. Further, the activity change, negative = inhibition in assay [2] was -0.0366%.

Consider `CC(C)(C)Sc1c(CC(C)(C)C(=O)O)n(Cc2ccc(Cl)cc2)c2ccc(OCc3ccc4ccccc4n3)cc12`, for which the results for the activity in assay [1], in assay [3] and in assay [4] were 1.57%, -17.1% and -5.18%, respectively. Also, the Potency entry in assay [2] was “inactive”.

Consider `C=C1C(=O)OC2/C=C(\CO)CC/C=C(\C=O)C(OC)C(OC(=O)C(C)CC)C12` (stereo not drawn), for which the values for the activity in assay [1], in assay [3] and in assay [4] were -88.5%, 4.11% and 1.39%, respectively. Further, the activity change, negative = inhibition in assay [2] is 0% [at 29.8 µM].

As for `COc1cc(/C=N\NC(=O)c2ccc3c(c2)OCO3)ccc1OCc1ccccc1`, the activity in assay [1] was -3.52%; in assay [3], -20.5%; in assay [4] it was -1.07%. Moreover, the activity change, negative = inhibition in assay [2] is 1.69%.

For the molecule `O=C(O)CSc1cc(NS(=O)(=O)c2ccc(Br)cc2)c2ccccc2c1O`, in assay [5], the Potency was 47.8 µM (active). Moreover, in assay [7], the outcome was “inactive”.

On to `COc1c(CCC(=O)O)cccc1O[C@@H]1O[C@H](CO)[C@@H](O)[C@H](O)[C@H]1O`, for which the activity in assay [1] is -74.9%; in assay [3] it was 0.561%; in assay [4], -9.51%. The activity change, negative = inhibition in assay [2] came to 2.56%.

On to `O=C(NCCCc1ccccc1)c1cccc(-c2cc(O)c3ncccc3c2)c1`, for which the activity in assay [1] was -82.7%; in assay [3] it was -28.1%; in assay [4] it was 4.23%. Also, the activity change, negative = inhibition in assay [2] is -1.73%.

Consider `Cc1cc(NC(=O)c2cccc(NC(=O)/C=C/CN(C)C)c2)ccc1Nc1nccc(-c2cccnc2)n1`, for which the figures for the activity in assay [1], in assay [3] and in assay [4] were -3.09%, -3.09% and -2.64%, respectively. For the same molecule, the activity change, negative = inhibition in assay [2] stood at 1.37%.

`CCCCCc1ccc(/C=C/C(=O)Nc2cc(Cl)ccc2C(=O)O)cc1`: the activity in assay [1] is -6.7%; in assay [3], -47.8%; in assay [4], -21.5%. For the same molecule, the Potency in assay [2] is 42.9 µM (active).

As for `C=C1C(=O)OC[C@@H]1C/C=C(\C)CC1CC(C)C(=O)O1` (stereo partly drawn), the activity in assay [1] was -80%; in assay [3], 0.776%; in assay [4], 0.671%. Also, in assay [2], the activity change, negative = inhibition was -0.246%.

As for `COc1ccc(NC(=O)c2ccc(-c3ccc(C(=N)N)cc3C)cc2)cc1N1CCN(C)CC1`, the activity in assay [1] was -5.44%; in assay [3], -3.54%; in assay [4] it was -6.51%. In addition, the activity change, negative = inhibition in assay [2] is 2.76%.

For `COc1cc2ncnc(Nc3cccc(I)c3)c2cc1OC`, the values for the activity in assay [1], in assay [3] and in assay [4] were -55.8%, -40.1% and -56.9%, respectively. For the same molecule, the Potency in assay [2] is 34.1 µM (active).

On to `C[C@H](Oc1cc(-c2cnn(C3CCNCC3)c2)cnc1N)c1c(Cl)ccc(F)c1Cl`, for which the results for the activity in assay [1], in assay [3] and in assay [4] were -64.7%, -75.2% and -61.8%, respectively. In addition, in assay [2], the Potency is 27.1 µM (active).

Regarding `COc1cccc(-c2cn(-c3ccc(CCN4CCC(O)CC4)cc3)c3ncnc(N)c23)c1`, the activity was -79.5% in assay [1], -80.6% in assay [3] and -84.3% in assay [4]. In assay [2], the Potency was 24.1 µM (active).

For the molecule `N#Cc1cnc2c(Cl)cc(NCc3cn(CCN4CCCCCC4)nn3)cc2c1Nc1ccc(F)c(Cl)c1`, the activity was -24.8% in assay [1], -26.2% in assay [3] and -36.9% in assay [4]. Moreover, the Potency in assay [2] was 15.2 µM (active).

For `Clc1ccc(Cn2c(Cc3ccccc3)nc3ccccc32)cc1`, the values for the activity in assay [1], in assay [3] and in assay [4] were -6.59%, -51% and -7.3%, respectively. In assay [2], the activity change, negative = inhibition was -6.78%.

As for `CC(=O)S[C@@H]1CC2=CC(=O)CC[C@]2(C)[C@H]2CC[C@@]3(C)[C@@H](CC[C@@]34CCC(=O)O4)[C@H]12`, in assay [5], the Potency entry is “inactive”.

Take `C=C1C(=O)OC2C1CCC1(C)C(O)CCC(=C)C21` (stereo not drawn): the activity in assay [1] is -62.8%; in assay [3], 1.08%; in assay [4], -1.43%. Also, the activity change, negative = inhibition in assay [2] was -2.15%.

`Cc1cc2c(N3CCCC3)nc(N3CCCC3)nc2n1C`: the activity in assay [1] was -23.9%; in assay [3] it was -27.1%; in assay [4] it was -17.6%. For the same molecule, the Potency in assay [2] is 24.1 µM (active).

For the molecule `Cc1cc(C)cc(-c2cnc3cc(Cl)c(-c4cccc(O)c4)cc3c2OCCCN)c1`, the activity in assay [1] is -38.4%; in assay [3], -83.8%; in assay [4], -37.3%. Besides, the Potency in assay [2] is 42.9 µM (active).
